{"source": "PubChem BioAssay AID1850", "about": "(Southern Research Specialized Biocontainment Screening …, 2009)", "note": "Hit rate of the full screen: of about 310,000 compounds, about 1,000 (0.32%) were called active. How the calls were made is not given here. These entries were drawn from the full list. Entries with a potency or affinity are not part of this list."}
{"assay": "PhoP regulon inhibitors, Salmonella typhi PhoP promoter GFP reporter, confirmatory (AID 1850);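 further: 0% = induced wells with vehicle and 100% = uninduced wells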", "details": "fluorescence, 4 h, at 50 µM, stronger effect = higher value"}
{"compound": "CN1CCN(c2ccc(F)cc2N)CC1", "inhibition": "-23.4% (inactive)"}
{"compound": "CN1CCN(C2=Cc3ccc(Cl)cc3Sc3ccc(F)cc32)CC1", "inhibition": "2.54% (inactive)"}
{"compound": "CN1CCN(c2ccc(Cl)cc2N)CC1", "inhibition": "5.42% (inactive)"}
{"compound": "CN1CCN(C2=Nc3cc(F)ccc3Cc3ccccc32)CC1", "inhibition": "10.2% (inactive)"}
{"compound": "CN1CCN(C2=Cc3ccccc3Sc3cc(F)c(F)cc32)CC1", "inhibition": "56.3% (inactive)"}
{"compound": "CN1CCN(c2nc(-c3ccc(Cl)c(Cl)c3)nc3ccccc23)CC1", "inhibition": "-3.79% (inactive)"}
{"compound": "COc1ccc(N(CC(=O)Nc2ccc(C(C)C)cc2)S(=O)(=O)c2c(C)noc2C)cc1", "inhibition": "-9.48% (inactive)"}
{"compound": "COc1ccccc1NC(=O)CSc1nnc(Cc2ccccc2)o1", "inhibition": "-0.38% (inactive)"}
{"compound": "CCC(=O)OC1(Cc2ccc(CC)cc2)CC(C)N(C)CC1C", "note": "(stereo not drawn)", "inhibition": "-0.84% (inactive)"}
{"compound": "CCOC(=O)C1(CCOC)CCN(Cc2ccncc2)CC1", "inhibition": "-5.83% (inactive)"}
{"compound": "COc1ccc(CN2CCN(C)CC2)cc1OCc1ccccc1", "inhibition": "0.01% (inactive)"}
{"compound": "O=C(Oc1c(CN2CCOCC2)cc(Cl)c2cccnc12)c1ccccc1", "inhibition": "9.08% (inactive)"}
{"compound": "Oc1c(CN2CCOCC2)cc(-c2ccccc2)cc1CN1CCOCC1", "inhibition": "9.41% (inactive)"}
{"compound": "Oc1c(CN2CCCCC2)cc(COCc2ccccc2)c2cccnc12", "inhibition": "-6.03% (inactive)"}
{"compound": "Cc1cccc(OCC(=O)Nc2nnc(-c3ccco3)s2)c1", "inhibition": "5.97% (inactive)"}
{"compound": "CCOc1ccc2nc(N3CCCC(C(=O)NCCCN4CCCCC4)C3)sc2c1", "note": "(stereo not drawn)", "inhibition": "6.31% (inactive)"}
{"compound": "CCN(CC(N)=O)S(=O)(=O)c1ccc(Br)cc1", "inhibition": "4.08% (inactive)"}
{"compound": "N=c1n(CCN2CCCC2)c2ccccc2n1CC(O)c1ccc(Cl)c(Cl)c1", "note": "(stereo not drawn)", "inhibition": "27.1% (inactive)"}
{"compound": "N=c1n(CCN2CCOCC2)c2ccccc2n1CC(=O)c1ccc(Cl)c(Cl)c1", "inhibition": "20.6% (inactive)"}
{"compound": "N=c1n(CCN2CCCCC2)c2ccccc2n1CC(O)c1cccc(Br)c1", "note": "(stereo not drawn)", "inhibition": "2.9% (inactive)"}
{"compound": "CCCn1c(=N)n(CC(=O)c2ccc(Cl)c(Cl)c2)c2ccccc21", "inhibition": "-5.11% (inactive)"}
{"compound": "CC1=NN(c2nc(C)cc(C)n2)C(=O)C1CCC(C)C", "note": "(stereo not drawn)", "inhibition": "2.35% (inactive)"}
{"compound": "Cc1cc(C)nc(NC(=O)c2cccs2)c1", "inhibition": "-2.29% (inactive)"}
{"compound": "Cc1cccc(NS(=O)(=O)c2c(C)nc3scc(C)n3c2=O)c1", "inhibition": "-24.5% (inactive)"}
{"compound": "COC(=O)C1CSC(C(=O)OC)N1C(=O)CN1CC(C)OC(C)C1", "note": "(stereo not drawn)", "inhibition": "-2.04% (inactive)"}
{"compound": "O=c1[nH]c(=O)n(C2OC(CO)C(O)C2O)cc1Br", "note": "(stereo not drawn)", "inhibition": "-19.2% (inactive)"}
{"compound": "O=c1ccn([C@@H]2O[C@H](CO)[C@@H](O)[C@H]2O)c(=O)[nH]1", "inhibition": "-0.0767% (inactive)"}
{"compound": "Cc1cc(C)nc(CCNC(=O)c2cc(COc3c(C)cccc3C)on2)n1", "inhibition": "-3.31% (inactive)"}
{"compound": "CC(C)Oc1ccc(C(=O)NCC(=O)OCC(=O)N(C)Cc2cccs2)cc1", "inhibition": "2.06% (inactive)"}
{"compound": "CCn1c(C)cc(C)c(C#N)c1=O", "inhibition": "7.92% (inactive)"}
{"compound": "CCN(CC)CCn1c(=N)n(CC(O)COc2ccccc2)c2ccccc21", "note": "(stereo not drawn)", "inhibition": "15.1% (inactive)"}
{"compound": "Cc1ccc(OCC(O)Cn2c(=N)n(CCN3CCOCC3)c3ccccc32)cc1", "note": "(stereo not drawn)", "inhibition": "14% (inactive)"}
{"compound": "COc1ccc(OCC(O)Cn2c(=N)n(CCN3CCCCC3)c3ccccc32)cc1", "note": "(stereo not drawn)", "inhibition": "20.8% (inactive)"}
{"compound": "CCCCn1c(=N)n(CC(O)COc2cccc(C)c2)c2ccccc21", "note": "(stereo not drawn)", "inhibition": "9.29% (inactive)"}
{"compound": "N=c1n(CCN2CCCCC2)c2ccccc2n1CC(O)COc1ccccc1", "note": "(stereo not drawn)", "inhibition": "28% (inactive)"}
{"compound": "CCCn1c(=N)n(CC(O)COc2cccc(C)c2)c2ccccc21", "note": "(stereo not drawn)", "inhibition": "3.8% (inactive)"}
{"compound": "Cc1ccc(SCC(=O)OCC(=O)NCCC2=CCCCC2)cc1", "inhibition": "9.93% (inactive)"}
{"compound": "O=C(O)CNC(=O)C1COc2ccccc2O1", "note": "(stereo not drawn)", "inhibition": "8.95% (inactive)"}
{"compound": "COCCCn1c(C23CC4CC(CC(C4)C2)C3)n[nH]c1=S", "inhibition": "-6.32% (inactive)"}
{"compound": "Fc1ccc(CCNCc2ccc(Br)cc2)cc1", "inhibition": "-3.63% (inactive)"}
{"compound": "C1N2CN3CN1CN(C2)C3", "inhibition": "-6.24% (inactive)"}
{"compound": "O=C(CSc1nnnn1C1CCCC1)N1CCCc2ccccc21", "inhibition": "11.7% (inactive)"}
{"compound": "COc1ccccc1OCCC(=O)OCC(=O)c1[nH]c(C)c(C(C)=O)c1C", "inhibition": "10.1% (inactive)"}
{"compound": "O=C(NCN1CCN(c2ccccc2F)CC1)c1ccccc1", "inhibition": "0.63% (inactive)"}
{"compound": "C/C(=N\\NC(=O)C1CC1)c1ccc(Cl)c(Cl)c1", "inhibition": "5.7% (inactive)"}
{"compound": "NCC(=O)c1cccc2ccc[n+]([O-])c12", "inhibition": "-7.72% (inactive)"}
{"compound": "C[n+]1cccc2c(Br)ccc([O-])c21", "inhibition": "4.86% (inactive)"}
{"compound": "O=C(CSc1n[nH]c(=O)[nH]c1=O)c1ccccc1[N+](=O)[O-]", "inhibition": "-3.6% (inactive)"}
{"compound": "CCN(Cc1cc2ccccc2[nH]c1=O)C(=O)c1cccnc1", "inhibition": "1.33% (inactive)"}
{"compound": "COc1ccc(C2(CNC(=O)/C=C\\c3ccco3)CCCC2)cc1OC", "inhibition": "-2.04% (inactive)"}
{"compound": "COC(=O)c1ccccc1NC(=S)NC(=O)COc1ccccc1", "inhibition": "10.9% (inactive)"}
{"compound": "Cc1ccccc1C(=O)NNC(=S)NC(=O)c1ccccc1", "inhibition": "-2% (inactive)"}
{"compound": "CC(C)(C)c1ccc(C(=O)NC(=S)NNC(=O)COc2ccccc2)cc1", "inhibition": "-4.42% (inactive)"}
{"compound": "O=C(COc1ccccc1)NNC(=S)NC(=O)c1ccccc1", "inhibition": "12.9% (inactive)"}
{"compound": "CCc1ccc(NC(=S)Nn2cnnc2)cc1", "inhibition": "3.78% (inactive)"}
{"compound": "CCn1cc(C(=O)c2ccccc2)c2ccccc21", "inhibition": "-2.86% (inactive)"}
{"compound": "COc1ccc(/C=C/C(=O)Nc2ccc(-c3nnc4n3CCCCC4)cc2)c(OC)c1", "inhibition": "5.23% (inactive)"}
{"compound": "CC(=O)OC(C(=O)NCc1ccco1)c1ccncc1", "note": "(stereo not drawn)", "inhibition": "-8.42% (inactive)"}
{"compound": "Cc1c(CCOC(=O)CC23CC4CC(CC(C4)C2)C3)sc[n+]1CC(=O)c1ccc(Br)cc1", "inhibition": "-0.11% (inactive)"}
{"compound": "Cc1c(CCOC(=O)c2ccccc2)sc[n+]1CC(=O)c1ccc(Br)cc1", "inhibition": "-8.05% (inactive)"}
{"compound": "O=C(Nc1nc(-c2cccc([N+](=O)[O-])c2)cs1)c1cccc([N+](=O)[O-])c1C(=O)O", "inhibition": "5.24% (inactive)"}
{"compound": "O=C(NC1CCCCCCC1)C1CCN(S(=O)(=O)N2CCCC2)CC1", "inhibition": "11% (inactive)"}
{"compound": "O=C(CSc1nc2ccccc2[nH]1)Nc1ccccc1F", "inhibition": "-4.68% (inactive)"}
{"compound": "O=C(CSc1nc2ccccc2[nH]1)Nc1ccc(F)cc1", "inhibition": "0.68% (inactive)"}
{"compound": "Cc1ccc(NS(=O)(=O)c2ccc3c(c2)NC(=O)CCS3)c(Br)c1", "inhibition": "1.1% (inactive)"}
{"compound": "NC(=O)/C=C/C(=O)Nc1ccc(Cl)cc1", "inhibition": "5% (inactive)"}
{"compound": "O=C(/C=C/c1ccc(F)cc1)NC(=S)NC1CCCCC1", "inhibition": "2.79% (inactive)"}
{"compound": "CC(C)NC(=S)NC(=O)/C=C/c1ccc(F)cc1", "inhibition": "-3.22% (inactive)"}
{"compound": "COc1ccc(/C=C/C(=O)NC(=S)NNC(=O)c2cc(OC)c(OC)c(OC)c2)cc1", "inhibition": "4.25% (inactive)"}
{"compound": "COc1ccc(/C=C/C(=O)NC(=S)NNC(=O)c2cccnc2)cc1", "inhibition": "-4.83% (inactive)"}
{"compound": "CC(/C=C/c1ccccc1)=N/NC(=O)c1cnccn1", "inhibition": "1.54% (inactive)"}
{"compound": "O=C(/C=C/c1ccccc1)NC(=S)NNC(=O)c1cccnc1", "inhibition": "4.06% (inactive)"}
{"compound": "NC(=O)c1nsc(C(=O)N(c2ccc3c(c2)OCO3)C(C(=O)NCC2CCCO2)c2ccc(F)cc2)c1N", "note": "(stereo not drawn)", "inhibition": "6.99% (inactive)"}
{"compound": "CSCCC(NS(=O)(=O)c1cc(C(=O)O)ccc1Cl)C(=O)O", "note": "(stereo not drawn)", "inhibition": "-1.99% (inactive)"}
{"compound": "C=CCNC(=O)c1oc2ccc(S(=O)(=O)N3CCCCC3)cc2c1C", "inhibition": "0.5% (inactive)"}
{"compound": "CCN(CC)CCCNC(=O)C1CCN(c2ncnc3c2sc2cccc(F)c23)CC1", "inhibition": "3.1% (inactive)"}
{"compound": "COc1ccc(Nc2nc(NN)nc(Nc3ccc(OC)cc3)n2)cc1", "inhibition": "-3.28% (inactive)"}
{"compound": "COc1c2n(C)ccc3c-2n(c(=O)c1=O)c1ccccc31", "inhibition": "17.2% (inactive)"}
{"compound": "O=S(=O)(NCCSc1ccc(Cl)cc1)c1ccc2c(c1)OCCO2", "inhibition": "-8.59% (inactive)"}
{"compound": "COc1cc(Cl)ccc1OCc1cc(C(=O)N2CCCCCCC2)no1", "inhibition": "-27.8% (inactive)"}
{"compound": "CC1(c2nnc(-c3ccc(F)cc3)o2)CC(c2ccc([N+](=O)[O-])cc2)=NO1", "note": "(stereo not drawn)", "inhibition": "3.35% (inactive)"}
{"compound": "CCNCc1ccc(OCc2ccccc2F)c(OC)c1", "inhibition": "-10.1% (inactive)"}
{"compound": "Fc1ccc(CNCCc2c[nH]c3ccccc23)cc1", "inhibition": "11.8% (inactive)"}
{"compound": "COc1cccc(CNCCc2c[nH]c3ccccc23)c1OCc1ccc(F)cc1", "inhibition": "-6.02% (inactive)"}
{"compound": "COc1cc(CNCCCCO)ccc1OCc1ccccc1F", "inhibition": "-5.61% (inactive)"}
{"compound": "Cc1cccnc1NC(=O)CCc1nnc2ccc(N3CCC4(CC3)OCCO4)nn12", "inhibition": "3.16% (inactive)"}
{"compound": "Oc1ccc2ccccc2c1CNc1ccc(Br)cn1", "inhibition": "-4.93% (inactive)"}
{"compound": "CC(C)c1nn(-c2cc(C(F)(F)F)ccn2)c(=O)o1", "inhibition": "1.48% (inactive)"}
{"compound": "CCOC(=O)c1cccc(NC(=O)c2cc(C)nn2-c2ccccc2)c1", "inhibition": "8.61% (inactive)"}
{"compound": "O=C(C[n+]1cc(-c2ccccc2)n2c1CCC2)Nc1nc(-c2ccccc2)cs1", "inhibition": "-3.98% (inactive)"}
{"compound": "Cc1ccc(NC(=O)C[n+]2cc(-c3ccccc3)n3c2CCC3)c(C)c1", "inhibition": "19.1% (inactive)"}
{"compound": "Cc1ccc(NC(=O)C[n+]2cc(-c3ccccc3)n3c2CCC3)cc1", "inhibition": "10% (inactive)"}
{"compound": "Cc1cccc(C)c1NC(=O)C[n+]1cc(-c2ccccc2)n2c1CCC2", "inhibition": "-8.77% (inactive)"}
{"compound": "Cc1ccc(-c2c[n+](CC(=O)Nc3ccccc3C)c3n2CCC3)cc1", "inhibition": "5.92% (inactive)"}
{"compound": "Cc1ccc(NC(=O)C[n+]2cc(-c3ccc(C)cc3)n3c2CCC3)cc1", "inhibition": "14.9% (inactive)"}
{"compound": "O=C(C[n+]1cc(-c2ccc(Cl)cc2)n2c1CCC2)Nc1nc(-c2ccc(F)cc2)cs1", "inhibition": "-19% (inactive)"}
{"compound": "Cc1ccccc1NC(=O)C[n+]1cc(-c2ccccc2)n2c1CCC2", "inhibition": "-9.34% (inactive)"}
{"compound": "Cc1ccc(C(=O)CSc2nc(C)cc(C)c2C(N)=O)cc1", "inhibition": "12.8% (inactive)"}
